From PubChem BioAssay
Active and inactive are the calls of the source.

Tests used:
[1] = optical density shifts of acrAB sulA E. coli – strain DRC41, OD650, 48 h, E. coli filamentation inducer project, primary screen (AID 1152); settings: higher = more signal, called active from +8 up or from −8 down;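 further: E. coli MC1000 strain DRC41 lacking acrAB efflux pump and sulA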
[2] = probe aLefty1 binding on compound microarray – biochemical, small-molecule microarray, 635/667 nm fluorescence, primary screen (AID 1153); settings: higher = more signal;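 further: score merges spot fluorescence with signal-to-noise ratio from the scanned slide images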
[3] = plasmodial surface anion channel blockers, osmotic lysis – cell-based, P. falciparum Indochina, OD700, 1 h, primary screen (AID 1154); settings: P. falciparum Indochina infected RBC osmotic lysis, higher = more signal, called active from +8 up or from −8 down
[4] = plasmodial surface anion channel blockers, osmotic lysis – cell-based, P. falciparum Indochina, OD700, 2 h, primary screen (AID 1155);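 further: lysis reports solute entry through the parasite surface anion channel PSAC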; settings: P. falciparum Indochina infected erythrocytes, higher = more signal, called active from +8 up or from −8 down
[5] = changes in parasitized red cell lysis, either direction – P. falciparum Indochina, OD700, 3 h, PSAC antagonist project, primary screen (AID 1156); settings: P. falciparum-infected erythrocytes, osmotic lysis, higher = more signal, called active from +8 up or from −8 down
[6] = plasmodial surface anion channel blockers, osmotic lysis – cell-based, P. falciparum Indochina, OD700, 18 h, primary screen (AID 1157); settings: P. falciparum Indochina infected erythrocytes, osmotic lysis OD700, 18 h; higher = more signal, called active from +8 up or from −8 down
[7] = S6 kinase pathway phospho-S6 level changes – cell-based, A549, cytoblot, luminescence, serum-stimulated, primary screen (AID 1158); settings: 5 h, higher = more signal;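 further: serum-stimulated A549 lung adenocarcinoma cells; signal is phosphorylated S6 detected by cytoblot immunostaining with HRP secondary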
[8] = biological target: NADPH oxidase 2 (Homo sapiens) (UniProt P04839); assay: compounds shifting NOX2 Amplex Red fluorescence – cell-based, HEK293-NOX2, PMA-stimulated, NOX inhibitor project, primary screen (AID 1159); settings: 45 min, higher = more signal, called active from +8 up or from −8 down; further: test concentration not given here
Chain of NADPH oxidase 2 (Homo sapiens) (P04839 whole entry, looked up): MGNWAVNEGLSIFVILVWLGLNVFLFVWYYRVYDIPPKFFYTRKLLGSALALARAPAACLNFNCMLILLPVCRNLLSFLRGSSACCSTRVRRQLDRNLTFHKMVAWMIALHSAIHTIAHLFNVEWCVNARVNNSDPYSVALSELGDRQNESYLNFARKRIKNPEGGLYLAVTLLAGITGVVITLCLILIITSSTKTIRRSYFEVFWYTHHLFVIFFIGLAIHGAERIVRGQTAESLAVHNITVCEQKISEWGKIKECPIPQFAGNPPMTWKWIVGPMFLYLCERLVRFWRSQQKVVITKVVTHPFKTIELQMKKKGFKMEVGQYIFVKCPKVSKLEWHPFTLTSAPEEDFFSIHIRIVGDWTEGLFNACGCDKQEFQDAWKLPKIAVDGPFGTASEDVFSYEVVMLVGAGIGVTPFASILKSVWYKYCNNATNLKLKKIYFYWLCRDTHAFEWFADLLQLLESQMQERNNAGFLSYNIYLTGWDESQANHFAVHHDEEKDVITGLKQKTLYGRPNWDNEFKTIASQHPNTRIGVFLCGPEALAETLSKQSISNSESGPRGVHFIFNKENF

[9] = biological target: NADPH oxidase 4 (Homo sapiens) (UniProt Q9NPH5); assay: compounds shifting NOX4 Amplex Red fluorescence – cell-based, HEK293-NOX4, tetracycline-induced, NOX inhibitor project, primary screen (AID 1160); settings: HEK293-NOX4, Amplex Red H2O2 fluorescence, 45 min; higher = more signal, called active from +8 up or from −8 down
Chain of NADPH oxidase 4 (Homo sapiens) (Q9NPH5 whole entry, looked up): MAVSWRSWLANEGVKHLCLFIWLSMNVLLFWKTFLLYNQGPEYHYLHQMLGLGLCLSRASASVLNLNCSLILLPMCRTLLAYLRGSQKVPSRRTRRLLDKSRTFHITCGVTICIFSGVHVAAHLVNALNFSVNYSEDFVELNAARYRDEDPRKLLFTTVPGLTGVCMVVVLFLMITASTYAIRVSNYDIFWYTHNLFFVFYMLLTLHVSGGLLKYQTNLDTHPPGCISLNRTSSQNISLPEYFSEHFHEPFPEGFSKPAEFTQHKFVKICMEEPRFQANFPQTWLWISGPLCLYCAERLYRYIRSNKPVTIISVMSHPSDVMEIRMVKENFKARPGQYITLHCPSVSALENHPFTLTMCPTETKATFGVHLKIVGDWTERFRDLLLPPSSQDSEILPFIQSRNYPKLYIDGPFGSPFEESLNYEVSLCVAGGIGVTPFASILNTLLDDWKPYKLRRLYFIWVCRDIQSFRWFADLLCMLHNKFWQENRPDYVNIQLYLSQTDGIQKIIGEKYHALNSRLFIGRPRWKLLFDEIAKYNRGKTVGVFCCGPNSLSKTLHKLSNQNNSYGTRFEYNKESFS

[10] = biological target: NADPH oxidase 5 (Homo sapiens) (UniProt Q96PH1); assay: compounds shifting NOX5 Amplex Red fluorescence – cell-based, HEK293-NOX5, NOX inhibitor project, primary screen (AID 1161); settings: HEK293-NOX5, ionomycin, 45 min, higher = more signal
Chain of NADPH oxidase 5 (Homo sapiens) (Q96PH1 whole entry, looked up): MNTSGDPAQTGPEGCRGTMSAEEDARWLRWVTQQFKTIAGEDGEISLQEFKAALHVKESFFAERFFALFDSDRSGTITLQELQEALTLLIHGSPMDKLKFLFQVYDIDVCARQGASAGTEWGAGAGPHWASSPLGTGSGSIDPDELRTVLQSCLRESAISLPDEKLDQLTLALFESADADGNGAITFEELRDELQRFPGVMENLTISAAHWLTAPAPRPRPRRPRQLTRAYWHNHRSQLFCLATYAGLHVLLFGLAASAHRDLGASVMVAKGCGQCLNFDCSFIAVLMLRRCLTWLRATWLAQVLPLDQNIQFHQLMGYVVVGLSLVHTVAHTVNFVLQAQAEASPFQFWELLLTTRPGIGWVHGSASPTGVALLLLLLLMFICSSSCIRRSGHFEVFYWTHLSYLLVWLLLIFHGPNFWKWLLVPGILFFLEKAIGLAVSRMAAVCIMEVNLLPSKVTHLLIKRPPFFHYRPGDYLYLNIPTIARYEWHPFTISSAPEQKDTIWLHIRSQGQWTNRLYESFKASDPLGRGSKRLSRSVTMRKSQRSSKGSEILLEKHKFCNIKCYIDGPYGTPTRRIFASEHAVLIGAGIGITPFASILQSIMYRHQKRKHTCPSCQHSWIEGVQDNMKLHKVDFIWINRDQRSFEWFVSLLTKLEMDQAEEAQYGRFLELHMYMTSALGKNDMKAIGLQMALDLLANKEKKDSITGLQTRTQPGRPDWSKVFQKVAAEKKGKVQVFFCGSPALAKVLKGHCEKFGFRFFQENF

Compound | z-score [1] | composite z-score [2] | z-score [3] | z-score [4] | z-score [5] | z-score [6] | z-score [7] | z-score [8] | z-score [9] | z-score [10]
COC(=O)[C@@]1(Cc2ccc(OC)cc2)[C@H]2c3cc(C(=O)N(C)C)n(Cc4ccc(C)o4)c3C[C@H]2CN1C(=O)c1ccccc1 | -0.155 (inactive) | 0.346 | 4.12 (inactive) | 0.057 (inactive) | 1.3 (inactive) | 0.594 (inactive) | 1.5 | -0.351 (inactive) | -0.0809 (inactive) | -3.41
COc1ccccc1CN1C(=O)c2ccccc2[C@](Cc2ccccc2I)(C(=O)O)[C@@H]1c1ccc(CO)cc1 | 1.03 (inactive) | 0.0366 | 5.55 (inactive) | 1.09 (inactive) | -0.0546 (inactive) | 0.426 (inactive) | -0.523 | 1.03 (inactive) | 0.616 (inactive) | 0.646
NCCCCCCNC(=O)[C@@H]1C[C@@H]2C(=O)N[C@@H](CCCCN)C(=O)N2[C@@H]1c1ccc(O)cc1 | 0.264 (inactive) | 0.614 | 1.11 (inactive) | -1.03 (inactive) | -2.05 (inactive) | -1.85 (inactive) | 0.0189 | -1.77 (inactive) | -1.06 (inactive) | -3.51
COCCCNC(=O)[C@@H]1c2ccccc2C(=O)N(C(C)C)[C@H]1c1ccc(CO)cc1 | -0.476 (inactive) | 0.142 | 0.178 (inactive) | 0.211 (inactive) | -0.172 (inactive) | 0.206 (inactive) | 0.219 | 0.161 (inactive) | -0.904 (inactive) | -0.51
CCCCN1CC=CC23O[C@@H]4/C=C\CCC(C)OC(=O)C4[C@H]2C(=O)N(CCCO)[C@@H]3C1=O (stereo not given in full) | 0.323 (inactive) | 0.0494 | 0.591 (inactive) | -0.0611 (inactive) | -0.23 (inactive) | 0.408 (inactive) | -0.118 | 1.1 (inactive) | -1.84 (inactive) | 0.861
CCOC(=O)C[C@H]1[C@H](OC(=O)c2ccc(C(=O)c3ccccc3)cc2)[C@@H](NC(=O)CC(C)C)c2cc(OCCCO)ccc2N1C(=O)c1ccccc1 | -0.804 (inactive) | -0.191 | 1.06 (inactive) | 0.966 (inactive) | -0.416 (inactive) | 0.26 (inactive) | -0.163 | 1.49 (inactive) | 0.861 (inactive) | 1.24
C=CC[C@@H](OC(=O)Nc1ccc(OC)cc1)c1ccc(O)c(F)c1 | 0.111 (inactive) | 0.109 | 2.93 (inactive) | -0.0384 (inactive) | -1.12 (inactive) | -0.113 (inactive) | -0.386 | -6 (inactive) | -2.91 (inactive) | -3.48
CC#CCO[Si](C#Cc1ccccc1)(C(C)C)C(C)C | -0.112 (inactive) | -0.193 | 0.175 (inactive) | -0.286 (inactive) | -0.975 (inactive) | -0.4 (inactive) | -1.16 | -2.19 (inactive) | -0.176 (inactive) | -0.624
COCCOC(=O)N1C(=O)[C@@]2(c3cc(C#CC4=CCCCC4)ccc31)[C@H](C(=O)Nc1nc3ccccc3s1)[C@H]1C(=O)O[C@H](c3ccccc3)[C@H](c3ccccc3)N1[C@@H]2c1ccc(O)cc1 | -0.61 (inactive) | 0.103 | 0.141 (inactive) | 0.524 (inactive) | -0.0845 (inactive) | 1.2 (inactive) | -0.123 | 0.843 (inactive) | -0.44 (inactive) | 0.759
CCCC[C@@H](O)C1=C(COc2ccccc2)C[C@H]2C(=O)N(Cc3ccccc3)C(=O)[C@H]2[C@H]1CO | 0.232 (inactive) | -0.0564 | 13.9 (active) | 1.59 (inactive) | -1.11 (inactive) | 0.967 (inactive) | -0.326 | -0.77 (inactive) | -0.286 (inactive) | -0.695
CC[C@@H]1C=C(C(=O)O)[C@H](c2ccc(C#N)cc2)N1S(=O)(=O)c1ccc(C)cc1 | -0.29 (inactive) | 0.276 | 1.48 (inactive) | 0.544 (inactive) | -0.158 (inactive) | 0.192 (inactive) | -0.436 | 0.452 (inactive) | -0.156 (inactive) | -0.848
CC1CC/C=C\[C@H]2OC34C=CCN(c5ccc(Cl)cc5)C(=O)[C@H]3N(C(C)CO)C(=O)[C@]4(C)C2C(=O)O1 (stereo not given in full) | 0.346 (inactive) | -0.284 | 0.685 (inactive) | 0.67 (inactive) | 0.335 (inactive) | 0.281 (inactive) | 0.116 | 0.889 (inactive) | -0.383 (inactive) | 1.17
COC(=O)[C@@H]1N=C(c2ccc(OCCCO)cc2)O[C@@H]1c1ccccc1 | 0.813 (inactive) | -0.717 | 24.5 (active) | 12.5 (active) | -1.03 (inactive) | 0.82 (inactive) | 0.264 | -0.499 (inactive) | 1.02 (inactive) | -0.273
N[C@@H](Cc1ccccc1)C(=O)NCc1cn(Cc2ccccc2)nn1 | 0.676 (inactive) | 0.397 | -0.39 (inactive) | 0.262 (inactive) | -0.0107 (inactive) | -0.0074 (inactive) | 0.0064 | 0.64 (inactive) | 0.359 (inactive) | 0.255
CCOC(=O)C1=C[C@@H](C(C)(C)C)N(S(=O)(=O)c2ccc(C)cc2)[C@H]1c1cccc2ccccc12 | -1.11 (inactive) | 0.0927 | 0.564 (inactive) | 0.849 (inactive) | 0.31 (inactive) | 0.193 (inactive) | -0.674 | -0.527 (inactive) | 0.13 (inactive) | 0.139
O=C1NC(=O)C2C1C=CC(C(O)c1ccco1)N2Nc1ccc(Cl)cc1Cl (stereo not given) | -2.27 (inactive) | -0.0984 | 5.52 (inactive) | 1.31 (inactive) | 0.331 (inactive) | 1.2 (inactive) | -0.992 | -0.767 (inactive) | -5.58 (inactive) | -4.22
CCCC=C(CCC)[C@@H](NC(=O)C(C)(C)C)c1ccc(C(=O)OC)cc1 | -1.31 (inactive) | 0.666 | 0.494 (inactive) | 0.889 (inactive) | -1.28 (inactive) | 1.21 (inactive) | 0.0791 | -0.129 (inactive) | 0.624 (inactive) | 2.5
CCCCCC1=C2CNC(C)(C(=O)OC)C=C2C(C)C1=O (stereo not given) | -1.81 (inactive) | -0.0236 | 0.585 (inactive) | 0.0544 (inactive) | 0.777 (inactive) | 0.373 (inactive) | -0.628 | 0.116 (inactive) | -2.6 (inactive) | -3.07
CCC1=C2CN(Cc3ccccc3)[C@@H](C(=O)Cc3ccccc3)C2C=CCC1 (stereo not given in full) | 0.806 (inactive) | -0.0984 | 0.26 (inactive) | -1.13 (inactive) | 0.564 (inactive) | -2 (inactive) | 0.492 | -1.12 (inactive) | -1.42 (inactive) | -0.123
CCCCC[C@H]1OC[C@@]23C=C(Br)[C@@H](CC12)[C@@]1(CO1)C3=O (stereo not given in full) | -1.12 (inactive) | -0.294 | 1.66 (inactive) | 0.533 (inactive) | 0.487 (inactive) | 0.184 (inactive) | -0.446 | -0.459 (inactive) | 0.438 (inactive) | 0.134
COCCOC(=O)N1C(=O)[C@@]2(c3cc(C#CC4(O)CCCCCC4)ccc31)[C@H](C(=O)Nc1nc3ccccc3s1)[C@H]1C(=O)O[C@H](c3ccccc3)[C@H](c3ccccc3)N1[C@@H]2c1ccc(O)cc1 | 0.0662 (inactive) | 0.219 | 0.4 (inactive) | 0.925 (inactive) | -0.186 (inactive) | 1.47 (inactive) | -0.335 | 1.01 (inactive) | 0.286 (inactive) | 0.785
CN(C)C(=O)[C@@]1(Cc2ccccc2)N=C(c2ccc(OCCCO)cc2)O[C@H]1c1ccccc1 | 0.756 (inactive) | -0.0171 | 14.9 (active) | 2.63 (inactive) | 1.4 (inactive) | 1.33 (inactive) | -0.39 | -0.896 (inactive) | 0.068 (inactive) | -1.7
CN(C)C(=O)[C@]1(Cc2ccccc2CN=[N+]=[N-])N=C(c2ccc(OCCCO)cc2)O[C@@H]1c1ccccc1 | -0.532 (inactive) | 0.457 | 27.1 (active) | 22.9 (active) | 1.76 (inactive) | 0.96 (inactive) | 1.87 | -4 (inactive) | -2.05 (inactive) | -1.94
CC(C)[Si]1(C(C)C)OCc2cc(-c3ccc(-c4ccc(Cl)c(Cl)c4)o3)nc(-c3ccccc3)c21 | -0.618 (inactive) | -0.0501 | 1.01 (inactive) | 0.394 (inactive) | 0.6 (inactive) | 0.138 (inactive) | -0.106 | 0.237 (inactive) | -1.35 (inactive) | 0.701
COc1cccc(C)c1NC(=O)O[C@H]1[C@H](OC(=O)Nc2ccccc2-c2ccccc2)[C@H](OC(=O)Nc2ccccc2-c2ccccc2)[C@@H](OC)O[C@@H]1CO | -0.0771 (inactive) | -0.017 | 1.57 (inactive) | 0.557 (inactive) | -0.299 (inactive) | 0.742 (inactive) | -0.319 | 0.224 (inactive) | -0.572 (inactive) | -0.507
C=C(COC)C(=O)CC[C@@H](OC(C)=O)c1cccc(OCCO)c1 | 0.0328 (inactive) | -0.152 | 4.13 (inactive) | 1.11 (inactive) | 0.864 (inactive) | 0.529 (inactive) | -0.487 | 0.212 (inactive) | -1.01 (inactive) | -1.06
CC1CC/C=C\[C@H]2OC34C=CCN(C(C)C)C(=O)[C@H]3N(CCO)C(=O)[C@@H]4C2C(=O)O1 (stereo not given in full) | 0.904 (inactive) | -0.101 | 0.158 (inactive) | 0.22 (inactive) | -0.285 (inactive) | 0.112 (inactive) | 1.86 | 2.21 (inactive) | -0.785 (inactive) | 2.03
